FBW7 act – human FBW7 E3 ligase activation, primary screen; Q969H0; AlphaScreen FBW7–phospho-cyclin E peptide binding, activator screen; normalized activity (activation), % at 26.1 µM; actives 0.13% (n = 650,000); AID 1259310; in the data active = normalized activity above about 1.9%;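 note: purified mutant Fbw7 with reduced substrate affinity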
GPR151 activ – activates the human receptor GPR151; Q8TDV0; PathHunter beta-arrestin GPR151 cells, luminescence; activation, % at 11.2 µM; actives 1% (n = 650,000); AID 1508602; in the data active = activation above about 4.9%;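 note: 0% = median of compound wells and 100% = cells with positive control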
Target sequence (Q8TDV0 whole entry, looked up): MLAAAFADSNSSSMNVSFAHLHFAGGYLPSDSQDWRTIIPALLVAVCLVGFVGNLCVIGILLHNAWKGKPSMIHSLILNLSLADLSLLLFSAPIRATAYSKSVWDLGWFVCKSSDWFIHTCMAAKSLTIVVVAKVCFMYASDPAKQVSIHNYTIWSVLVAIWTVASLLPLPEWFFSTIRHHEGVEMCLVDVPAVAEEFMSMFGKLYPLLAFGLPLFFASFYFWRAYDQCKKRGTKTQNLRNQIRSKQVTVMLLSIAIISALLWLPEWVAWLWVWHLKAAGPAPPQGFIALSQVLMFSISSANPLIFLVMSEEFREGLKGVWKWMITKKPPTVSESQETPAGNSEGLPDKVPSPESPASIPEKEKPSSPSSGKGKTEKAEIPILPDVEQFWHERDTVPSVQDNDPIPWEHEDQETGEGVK
TEAD-YAP inh – TEAD-YAP interaction inhibition; HEK-TIYL cells, TEAD-Gal4/YAP UAS-luciferase luminescence; AID 1259422; actives 1.4% (n = 640,000); inhibition, % at 9.12 µM; in the data active = inhibition above about 32%;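 note: 0% = median of test compound wells and 100% = reference inhibitor wells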
MITF primary – blocks human microphthalmia-associated transcription factor; O75030; AlphaScreen MITF homodimerization, bead proximity signal; inhibition, % at 2.6 µM; actives 0.91% (n = 650,000); AID 1259374; in the data active = inhibition above about 50%;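 note: 0% = vehicle wells with protein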
GPR151 confirm – human GPR151 activation, confirmation screen. shares compounds with GPR151 activ. GPR151 PathHunter beta-arrestin cells, luminescence, 90 min; % of EA-reagent control over plate median. activation, % at 11.2 µM. 6,700 tested, under 10 active;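 active = mean percent activation across replicates above the confirmation screen cutoff of 4.91%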
GPR119 ag – counter-screen for GPR151 activators: effect on human GPR119. shares compounds with GPR151 activ. GPR119 PathHunter beta-arrestin cells, luminescence, 90 min; 0 = compound-well median, 100 = enzyme-acceptor control. activation, % at 11.2 µM. actives 0.3% (n = 6,700). AID 1508611;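 active = mean percent activation in the counterscreen above 29.09%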;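 note: counterscreen on off-target GPR119 to flag nonselective hits from the GPR151 activator screen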
Numbers without * were called inactive; nt = not tested or not shown; ! = not confirmed by another sample. Only some compounds are listed: those with a hit (about 3.5% of all), similar ones and a draw of the others.

SMILES	FBW7 act	GPR151 activ	TEAD-YAP inh	MITF primary	GPR151 confirm	GPR119 ag
CC(=O)c1cccc(NC(=O)Nc2ccc(S(=O)(=O)NC(=O)c3ccccc3)cc2)c1	0.1	-0.3	8.9	18.2	nt	nt
CCOc1ccc2[nH]c(C)c(CN(C)C)c(=O)c2c1	-0.1	6.8*	-4.1	-1.3	0.3	4.1
Clc1cccc2nnc(-c3cccc(OCc4ccccc4)c3)n12	0.0	-0.1	8.0	6.5	nt	nt
Cc1ccc(C(C(=O)NC2CCCC2)N(C)C)cc1 (stereo not drawn)	0.1	-0.7	10.2	15.9	nt	nt
Cc1ccc(NC(=O)CCNc2c(N3CCCC3)c(=O)c2=O)cc1Cl	-0.1	12.5*	1.6	-5.5	1.4	-4.4
COc1ccccc1NS(=O)(=O)c1ccc2nc(CCl)[nH]c2c1	0.3	7.0*	2.6	-9.6	0.2	-2.6
CC(C)Oc1ccc(C(=O)Nc2sc3c(c2C#N)CCC3)cc1	0.3	-0.7	0.9	8.0	nt	nt
Cc1cc(NCc2ccccc2)nc(-c2ccccc2)n1	0.3	5.2*	-19.2	0.3	-0.3	-10.0
CCOC(=O)CCNC(=O)N1CCCC(CCC(=O)N(C)CCc2ccccn2)C1 (stereo not drawn)	-0.1	0.3	-4.5	-6.0	nt	nt
O=C(CCS(=O)(=O)c1ccc2c(c1)SCC(=O)N2)NCCc1ccc(Cl)cc1	-0.1	0.7	2.9	-3.7	nt	nt
CCCCCCCNC(=O)c1ccc(N)c([N+](=O)[O-])c1	0.1	0.9	9.9	11.2	nt	nt
COc1ccc(C2C(C(=O)Nc3cc([N+](=O)[O-])ccc3OC)c3ccccc3C(=O)N2C)cc1 (stereo not drawn)	0.1	3.9	24.9	-7.7	nt	nt
O=C(CC1CCCC1)NCCn1ncc2c(N3CCN(Cc4ccccc4)CC3)ncnc21	-0.1	-0.6	7.9	0.8	nt	nt
CN(C(=O)CCl)c1nc(-c2ccc(F)cc2)cs1	-0.1	6.1*	-2.2	-3.9	-0.1	2.1
COc1ccccc1CN[C@H]1C[C@H]2C(=O)N[C@@H](CC(C)C)C(=O)N2C1	0.2	6.1*	-12.2	-12.8	1.8	11.0
CCc1cccc(C)c1NC(=O)CCC(=O)O	0.0	-1.3	-3.2	-1.8	nt	nt
N#C/C(=C\c1ccc(-c2ccccc2C(=O)O)o1)C(=O)Nc1ccccc1	-0.2	8.2*	-29.5	-2.8	-0.6	0.4
CCOC(=O)c1ccccc1NC(=O)CC(C)CC(=O)O (stereo not drawn)	0.1	5.9*	-6.2	5.0	0.7	5.2
COc1cccc(NC(=O)CCC2CCN(Cc3cnc(N)nc3)CC2)c1	0.0	-0.6	-1.8	14.3	nt	nt
CC(C)(C)c1ccc(C(=O)N/N=C/c2ccc(O)c([N+](=O)[O-])c2)cc1	0.0	5.1*	-31.9	-2.7	0.1	0.3
COCCCn1c(=C(C#N)C#N)s/c(=C/c2ccccc2Br)c1=O	-0.2	1.1	-17.8	-2.2	nt	nt
O=C1c2cccc3cccc(c23)C(=O)N1Cc1ccco1	0.0	-1.5	-4.4	16.4	nt	nt
CCN1C=CC=C/C1=C1\SC(=S)N(C)C1=O	0.0	7.3*	1.7	11.9	-1.7	-9.4
COc1ccc(C2CNCC2c2nc3ccc(-c4cn[nH]c4)cc3[nH]2)cc1 (stereo not drawn)	-0.1	6.0*	2.5	-20.0	-0.5	-4.3
COC(=O)C1=C(C)N(c2ccc(Cl)cc2)C(=O)/C1=C\c1ccco1	-0.1	2.7	6.4	9.3	nt	nt
SMILES	FBW7 act	GPR151 activ	TEAD-YAP inh	MITF primary	GPR151 confirm	GPR119 ag
CC(C)(C)c1ccc(OCC(N)=O)c(Br)c1	0.0	5.9*	-13.9	11.4	0.6	11.2
CCN(CC)CCCN(C)C(=O)Cc1nc(-c2ccc(OC)cc2)no1	-0.1	5.0*	-4.7	3.6	0.3	0.0
CCN1CCN(C(c2cccs2)C(C)NC(=O)c2ccc(OC)cc2)CC1 (stereo not drawn)	0.0	0.8	3.1	6.7	nt	nt
CCOC(=O)c1nnn(CC(=O)NC(=O)Nc2cccc(CC)c2)c1C(=O)OCC	0.0	5.7*	2.7	3.0	1.5	10.1
Cc1cc(C(F)F)n2ncc(C(=O)NC3(c4ccc(F)cc4)CCCC3)c2n1	0.3	0.5	4.5	13.7	nt	nt
COc1ccccc1/C=C/C(=O)NCc1ccco1	0.1	8.9*	-5.3	6.4	-1.1	-12.7

High-throughput results as filed in PubChem.
